Records with an inconclusive call do not appear. The source made the active and inactive calls. Calls come from the whole dose curve; as a rule, active = well fitted inhibition curve with a large enough effect; inconclusive = small, poorly fitted or top-dose-only effect, or effect the other way; inactive = flat fitted curve, though single readings scatter.
Target: Ubiquitin carboxyl-terminal hydrolase 2 (Homo sapiens) (UniProt O75604)
Assay: Ub-rhodamine 110 based assay for inhibitors Ubiquitin-specific Protease USP2a; note: nearly all actives have a fitted effect of over 50% in size
Details: USP2a Ub-rhodamine110 cleavage, fluorescence; series mostly up to 38.3 µM; activity change, negative = inhibition: at the top concentration
Procedure, shortened: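 5 nM USP2a preincubated with compounds for 30 min at RT in 20 mM Tris-HCl pH 8.0, 2 mM CaCl2, 2 mM beta-mercaptoethanol, 0.05% CHAPS. Cleavage of 150 nM Ub-rhodamine 110 read kinetically (Ex 485/Em 531) for 7 min.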
% is set by controls: 0 for no effect and ±100 for the full control effect; potency is the fitted concentration of half-maximal effect.

Chain of Ubiquitin carboxyl-terminal hydrolase 2 (Homo sapiens) (O75604 whole entry, looked up): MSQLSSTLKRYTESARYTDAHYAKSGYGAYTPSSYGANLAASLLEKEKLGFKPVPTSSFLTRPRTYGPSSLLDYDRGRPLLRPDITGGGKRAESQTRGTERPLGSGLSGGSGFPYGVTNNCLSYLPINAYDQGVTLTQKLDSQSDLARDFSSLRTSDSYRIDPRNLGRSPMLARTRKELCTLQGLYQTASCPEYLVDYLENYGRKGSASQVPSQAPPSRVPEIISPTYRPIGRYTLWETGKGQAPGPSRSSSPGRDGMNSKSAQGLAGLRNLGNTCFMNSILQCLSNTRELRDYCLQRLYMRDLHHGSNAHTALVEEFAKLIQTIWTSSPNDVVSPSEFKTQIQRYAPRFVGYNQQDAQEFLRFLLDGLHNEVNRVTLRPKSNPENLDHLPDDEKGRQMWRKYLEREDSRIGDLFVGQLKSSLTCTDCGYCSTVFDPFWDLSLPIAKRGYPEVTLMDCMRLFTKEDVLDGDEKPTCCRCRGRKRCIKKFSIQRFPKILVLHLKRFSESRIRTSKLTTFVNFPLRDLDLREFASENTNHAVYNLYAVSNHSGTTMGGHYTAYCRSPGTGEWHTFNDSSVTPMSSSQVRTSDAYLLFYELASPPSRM

Row | Structure (SMILES) | Potency | activity change, negative = inhibition
1 | COc1ccc(NC(=O)c2cc(-c3ccco3)nc3ccccc23)cc1S(=O)(=O)N1CCOCC1 | 4.47 µM (active) | –
2 | O=C1NC[C@@H](c2ccccc2)OC(=O)[C@@H](Cc2ccc(F)cc2)CC/C=C/C[C@@H]1CC(=O)N(CCO)Cc1ccccc1 | – | -19.6% (inactive)
3 | O=C(NCC(c1cccnc1)N1CCN(c2ccc(F)cc2)CC1)OCc1ccccc1 (stereo not given) | – | -5.52% (inactive)
4 | Cc1ccc2[nH]c(=O)c(COC(=O)c3ccccn3)cc2c1 | – | -8.08% (inactive)
5 | O=C(NC1CCCCC1)C(c1ccco1)N(Cc1ccco1)C(=O)c1ccco1 (stereo not given) | – | -21.9% (inactive)
6 | Cc1nc2cc3ccccc3cc2c(=O)[nH]1 | – | -20.4% (inactive)
7 | CC(C)c1ccc(Nc2nnc(SCC(=O)c3nnc(-c4ccccc4)o3)s2)cc1 | 2.82 µM (active) | –
8 | CC1CCN(CC(O)COc2cccc(F)c2)CC1 (stereo not given) | – | -2.9% (inactive)
9 | C#CCOCCOCCOCCNc1nc(N2CCN(C(=O)CCCCCCCCCCNC(=O)Cn3cc(C[C@@H](C)O)nn3)CC2)nc(N2CCN(C(=O)CCCCCCCCCCNC(=O)[C@@H]([C@H](C)CC)n3cc(CCCCCN)nn3)CC2)n1 | – | -28.3% (inactive)
10 | O=C(O)c1cccc2c1C(=O)c1ccc(-c3ccc(F)cc3OCc3ccccc3)cc1S2(=O)=O | 11.2 µM (active) | –
11 | Nc1ccccc1S(=O)(=O)NC1=NCCCCC1 | – | -5.26% (inactive)
12 | Cc1cc(NC(=O)CN2C(=O)NC3(CCCCC3C)C2=O)no1 (stereo not given) | – | 4.44% (inactive)
13 | Nc1ccc(C2=Nc3cccc4cccc(c34)N2)cc1 | 12.6 µM (active) | –
14 | COc1ccc(-c2nc(C#N)c(NCC3CCCO3)o2)cc1OC (stereo not given) | – | -6.99% (inactive)
15 | O=C(COC(=O)c1cccc(S(=O)(=O)N2CCc3ccccc32)c1)NC1CCS(=O)(=O)C1 (stereo not given) | – | 0.352% (inactive)
16 | CCOC(=O)Nc1ccc(S(=O)(=O)Nc2cc(C)nc(C)n2)cc1 | – | 1.26% (inactive)
17 | CCOc1ccc(S(=O)(=O)N(CC(=O)O)c2ccccc2)cc1 | – | 3.71% (inactive)
18 | CCCc1cc(=O)oc2cc(C)c(CN3CCCC3)c(O)c12 | 10 µM (active) | –
19 | COc1cc(-c2nc(-c3ccc4c(c3)-c3ccccc3S4(=O)=O)c(-c3ccccc3)[nH]2)cc(OC)c1O | – | -23% (inactive)
20 | Cc1ccc(C(=O)NCCNS(=O)(=O)c2ccccc2)cc1 | – | -7.92% (inactive)

Row | Structure (SMILES) | Potency | activity change, negative = inhibition
21 | CCOC(=O)N1CCN(S(=O)(=O)c2ccc(C)cc2)C1c1ccc(OC)cc1 (stereo not given) | – | -18.1% (inactive)
22 | COc1ccc(S(=O)(=O)N2CCCCC2)cc1NC(=O)Cc1c[nH]c2ccccc12 | – | -20.6% (inactive)
23 | Cc1ccc(NC(=O)Cn2nc(C)c3ccccc3c2=O)cc1F | – | -5.77% (inactive)
24 | CC1=NN(c2ccc(C(=O)O)cc2)C(=O)/C1=C\c1ccc(OC(=O)c2cccs2)cc1 | – | -21.7% (inactive)
25 | C#CCOCCOCCOCCNc1nc(N2CCN(C(=O)CCCCCCCCCCNC(=O)Cn3cc(CCCCCN)nn3)CC2)nc(N2CCN(C(=O)CCCCCCCCCCNC(=O)Cn3cc(CCCCCN)nn3)CC2)n1 | – | -13.9% (inactive)
26 | C=C1c2c(Cl)ccc(O)c2C(O)=C2C(=O)[C@]3(O)C(O)=C(C(N)=O)C(=O)[C@@H](N(C)C)[C@@H]3[C@@H](O)C12 (stereo not given in full) | 6.31 µM (active) | –
27 | CC1=CC(C)(C)N(C(=O)c2ccccc2)c2ccccc21 | – | -14.4% (inactive)
28 | Cc1ccc(SCC(=O)NCC(C)C)cc1 | – | -0.9% (inactive)
29 | O=S(=O)(Nc1ccc(O)c(Sc2nc3ccccc3s2)c1)c1cccc2ccccc12 | 10 µM (active) | –
30 | CCOc1ccc(C(=O)c2ccc(OCC)c(N)c2)cc1N | – | -6.4% (inactive)
31 | COC(=O)c1c(N2C(=O)CCC2=O)sc2c1CCCC2 | – | -2.79% (inactive)
32 | Cc1nc2ccccc2c2oc(C(=O)NCCN3CCN(C)CC3)cc12 | – | -12.3% (inactive)
33 | COc1ccc(NC(=O)CSc2nnc(-c3ccccc3Cl)n2Cc2ccco2)c(OC)c1 | – | -3.93% (inactive)
34 | Cn1c2ccccc2c2nnc(SC3CCOC3=O)nc21 (stereo not given) | – | 1.37% (inactive)
35 | Cc1cccn2c(=O)c3cc(C(=O)NCCN4CCOCC4)c(=N)n(CCN4CCOCC4)c3nc12 | – | -12.3% (inactive)
36 | CC1=C(C(=O)OC(C)C)C(C)C(C(=O)OC(C)C)=C(C)N1 | – | -4.29% (inactive)
37 | CC(C)CCn1c(CN2CCN(C(=O)c3ccco3)CC2)nc2c1c(=O)n(C)c(=O)n2C | – | 24.1% (inactive)
38 | N#CCc1ccc(NC(=O)/C=C/c2ccc([N+](=O)[O-])o2)cc1 | 10 µM (active) | –
39 | O=C(Nn1c(SCc2ccc([N+](=O)[O-])cc2)nc2ccccc2c1=O)c1ccc(F)cc1 | 10 µM (active) | –
40 | CCC(CO)Oc1cc(NCc2cccc(C)c2)c2ncn(C(C)C)c2c1 (stereo not given) | – | -5.97% (inactive)

Reference: PubChem BioAssay AID493170 (National Center for Advancing Translational Sciences (NCATS), 2011)
